PubChem BioAssay AID1159580 (chemical genetic matrix, 2015)
Several values for one entry are separate records, joined by “and”; a condition that tells them apart may be missing. Identical values can stand only once. Among all 5,500 compounds or so, about 2,000 (36%) were called active. About 18% were inconclusive and are not listed. Rule as the data show it: active = normalized growth mostly below about 0.91 (no sharp cut-off); inconclusive = no clear call, values can overlap the other calls; inactive = mostly above about 0.92. Some of the results follow.

Assay: chemical genetic growth profiling, strain panel (AID 1159580);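 also: tested at 20 µM; growth read once vehicle control cultures reached saturation at 30 °C; 1 = growth at the plate median or of vehicle wells; lower values mean less growth of the strain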
Conditions: S. cerevisiae deletion strains, growth OD

Measured: normalized growth

CN1CC(=O)N=C1N
inactive: locus YAL013W, strain DEP1, stronger effect = lower value 1.01 | locus YAL021C, strain ccr4, stronger effect = lower value 1.01 | locus YAL026C, strain drs2, stronger effect = lower value 1.03 | locus YAL030W, strain snc1, stronger effect = lower value 1.02 | locus YBL061C, strain skt5, stronger effect = lower value 1.03 | locus YBR009C, strain hhf1, stronger effect = lower value 1.05 | locus YBR021W, strain FUR4, stronger effect = lower value 1 | locus YBR023C, strain chs3, stronger effect = lower value 1.03 | locus YBR171W, strain sec66, stronger effect = lower value 1.03 | locus YBR229C, strain ROT2, stronger effect = lower value 1 | locus YBR231C, strain swc5, stronger effect = lower value 1.03 | locus YBR279W, strain paf1, stronger effect = lower value 1.03 | locus YCL011C, strain gbp2, stronger effect = lower value 1.03 | locus YCL016C, strain dcc1, stronger effect = lower value 1.02 | locus YCL029C, strain bik1, stronger effect = lower value 0.986 | locus YCL061C, strain MRC1, stronger effect = lower value 1.01 | locus YCL069W, strain vba3, stronger effect = lower value 1.02 | locus YCR088W, strain abp1, stronger effect = lower value 1.01 | locus YDL005C, strain med2, stronger effect = lower value 1.02 | locus YDL035C, strain GPR1, stronger effect = lower value 1.01 | locus YDL040C, strain nat1, stronger effect = lower value 1.01 | locus YDL074C, strain BRE1, stronger effect = lower value 1.03 | locus YDL101C, strain DUN1, stronger effect = lower value 1.02 | locus YDL134C, strain PPH21, stronger effect = lower value 1 | locus YDL185W, strain tfp1, stronger effect = lower value 0.992 | locus YDL192W, strain arf1, stronger effect = lower value 1 | locus YDR001C, strain nth1, stronger effect = lower value 1.01 | locus YDR069C, strain doa4, stronger effect = lower value 1.04 | locus YDR101C, strain arx1, stronger effect = lower value 0.991 | locus YDR137W, strain rgp1, stronger effect = lower value 1.1 | locus YDR159W, strain sac3, stronger effect = lower value 1.05 | locus YDR162C, strain NBP2, stronger effect = lower value 1.02 | locus YDR195W, strain ref2 0.969 | locus YDR297W, strain sur2, stronger effect = lower value 1.02 | locus YDR318W, strain mcm21, stronger effect = lower value 0.997 | locus YDR334W, strain swr1, stronger effect = lower value 1.02 | locus YDR335W, strain msn5, stronger effect = lower value 1.03 | locus YDR388W, stronger effect = lower value 0.997 | locus YDR392W, strain spt3, stronger effect = lower value 1.02 | locus YDR502C, strain sam2, stronger effect = lower value 0.995 | locus YEL003W, strain gim4, stronger effect = lower value 1.04 | locus YEL037C, strain rad23, stronger effect = lower value 1.01 | locus YEL061C, strain CIN8 (second series), stronger effect = lower value 1.02 | locus YEL061C, strain CIN8, stronger effect = lower value 1.01 | locus YER015W, strain faa2, stronger effect = lower value 1.02 | locus YER016W, strain bim1, stronger effect = lower value 1.02 | locus YER110C, stronger effect = lower value 0.992 | locus YER111C, strain swi4, stronger effect = lower value 1.04 | locus YER155C, strain BEM2 (second series), stronger effect = lower value 1.06 | locus YER155C, strain BEM2, stronger effect = lower value 1.01 | locus YER167W, strain BCK2, stronger effect = lower value 1.01 | locus YFR010W, strain ubp6, stronger effect = lower value 1.03 | locus YGL078C, strain dbp3, stronger effect = lower value 0.995 | locus YGL086W, strain mad1, stronger effect = lower value 0.998 | locus YGL167C, strain pmr1, stronger effect = lower value 1.03 | locus YGL173C, strain kem1, stronger effect = lower value 1.03 | locus YGL227W, strain vid30, stronger effect = lower value 1.02 | locus YGL240W, strain doc1, stronger effect = lower value 1.05 | locus YGL248W, strain PDE1, stronger effect = lower value 1.01 | locus YGL253W, strain hxk2, stronger effect = lower value 1.02 | locus YGR078C, strain PAC10, stronger effect = lower value 1.01 | locus YGR135W, strain pre9, stronger effect = lower value 1 | locus YGR229C, strain SMI1, stronger effect = lower value 1.02 | locus YGR252W, strain gcn5, stronger effect = lower value 0.965 | locus YHR013C, strain ard1, stronger effect = lower value 1.06 | locus YHR027C, strain rpn1, stronger effect = lower value 1.02 | locus YHR030C, strain SLT2, stronger effect = lower value 1.01 and 0.962 | locus YHR079C, strain IRE1 (second series), stronger effect = lower value 0.994 | locus YHR079C, strain IRE1, stronger effect = lower value 0.966 | locus YHR094C, strain hxt1, stronger effect = lower value 0.994 | locus YHR129C, strain ARP1, stronger effect = lower value 1.01 | locus YHR142W, strain chs7, stronger effect = lower value 0.996 | locus YHR200W, strain rpn10, stronger effect = lower value 0.997 | locus YIL066C, strain RNR3, stronger effect = lower value 1.02 | locus YIL073C, strain SPO22, stronger effect = lower value 1.03 | locus YIL125W, strain kgd1, stronger effect = lower value 0.988 | locus YIR030C, strain dcg1, stronger effect = lower value 0.998 | locus YJL092W, strain hpr5, stronger effect = lower value 1.01 | locus YJL095W, strain BCK1 (second series), stronger effect = lower value 1.03 | locus YJL095W, strain BCK1, stronger effect = lower value 1.03 and 0.956 | locus YJL115W, strain asf1, stronger effect = lower value 1.02 | locus YJL129C, strain trk1, stronger effect = lower value 1.04 | locus YJL134W, strain LCB3, stronger effect = lower value 1.01 | locus YJL154C, strain vps35, stronger effect = lower value 1.02 | locus YJL164C, strain tpk1, stronger effect = lower value 1.05 | locus YJL166W, strain qcr8, stronger effect = lower value 1.03 | locus YJL168C, strain set2, stronger effect = lower value 1 | locus YJL187C, strain SWE1 (second series), stronger effect = lower value 1.02 | locus YJL187C, strain SWE1, stronger effect = lower value 1.03
